Assay [1] relates to Human papillomavirus type 1a protein E7 (residues 44-93). Briefly: small molecules binding HPV E7 44-93 – biochemical, small-molecule microarray, residues 44-93, 635 nm fluorescence, primary screen (AID 1108).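 Further: E7 fragment applied at 1 µg/mL in TBST for 1 h at 4 C; score combines spot fluorescence with its signal to noise ratio.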 Particulars: fluorescence 635 nm, higher = more signal.
Assay [2] is described as follows: hepatitis C replication reporter changes, two-sided – Huh7 cells, luciferase reporter, HCV replication inhibitor project, primary screen (AID 1109).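 Further: huh7 hepatoma cells harbouring a luciferase neomycin HCV replicon reporter; luciferase luminescence as measure of HCV replicon replication; test concentration not given here.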 As to conditions: Huh7 HCV replicon luciferase reporter, 48 h; higher = more signal. On the technique in general: A reporter such as luciferase makes a cellular process visible.
Assay [3] deals with Left-right determination factor 2 (Homo sapiens) (UniProt O00292). The experiment in a line: small molecules binding LEFTY2 protein – biochemical, small-molecule microarray, 635 nm fluorescence scan, primary screen (AID 1110). As to conditions: higher = more signal.
Assay [4] addresses Calmodulin-1 (Homo sapiens) (UniProt P0DP23). The experiment in a line: small molecules binding calmodulin-1 with EGTA – biochemical, small-molecule microarray, Cy5-labelled CALM1, profiling panel (AID 1111).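 Further: labelled calmodulin applied in Tris saline Tween buffer holding calcium plus EGTA and DTT.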 Particulars: Cy5-CALM1 binding fluorescence, higher = more signal.
Assay [5] shares this target. Briefly: small molecules binding Ca-loaded calmodulin-1 – biochemical, small-molecule microarray, Cy5-labelled CALM1, plus calcium, artefact control for SMM control-protein annotation, profiling panel (AID 1112).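 Further: score merges spot fluorescence with signal to noise from triplicate slides.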 As to conditions: Cy5-CALM1 binding fluorescence, higher = more signal.
Assay [6] in a line: probe aWnt5a binding to arrayed compounds – biochemical, biotinylated probe, 635/667 nm fluorescence, primary screen (AID 1113).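 Further: score merges 667 nm fluorescence intensity with signal-to-noise per printed feature.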 As to conditions: small-molecule microarray, higher = more signal.
A short description of assay [7]: probe aShh binding to arrayed compounds – biochemical, biotinylated probe, 635/667 nm fluorescence, primary screen (AID 1114).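 Further: probe is biotin-labelled aShh protein from a stem cell growth factor screen; measures binding of labelled protein to compounds printed on the slide; score merges feature fluorescence at 667 nm with signal-to-noise.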 Particulars: small-molecule microarray, higher = more signal.
A short description of assay [8]: probe aNog binding to arrayed compounds – biochemical, biotinylated probe, 635/667 nm fluorescence, primary screen (AID 1115).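 Further: probe is biotinylated aNog protein used at 0.15 µg/mL for 1 h at 4 C; z-score combines 667 nm fluorescence of each spot with its signal to noise.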 As to conditions: small-molecule microarray, higher = more signal.
Assay [9] concerns the target Torsin-1A-interacting protein 1 (Homo sapiens) (UniProt Q5JTV8). The experiment in a line: compound microarray binding of lysate hLAP1 – cell lysate, small-molecule microarray, COS7 lysate, 635/667 nm fluorescence, primary screen (AID 1116). Particulars: 635 nm fluorescence, higher = more signal.
Assay [10] deals with Alpha-bungarotoxin (Bungarus multicinctus) (UniProt P60615). The experiment in a line: compounds binding labelled alpha-BTX control protein – biochemical, small-molecule microarray, Alexa647 label, 635/667 nm fluorescence, artefact control for SMM control protein annotation, profiling panel (AID 1117). Particulars: alpha-BTX-A647 binding fluorescence, higher = more signal.
Assay [11] addresses Albumin (Bos taurus) (UniProt P02769). The experiment in a line: compounds binding labelled BSA control protein – biochemical, small-molecule microarray, Alexa647 label, 635/667 nm fluorescence, artefact control for SMM control protein annotation, profiling panel (AID 1118).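 Further: score merges 667 nm emission intensity and signal-to-noise per printed compound spot.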 Particulars: BSA-A647 binding, fluorescence 635 nm, higher = more signal.
A short description of assay [12]: probe aXIP binding to arrayed compounds – biochemical, NeuroSMM set, 635/667 nm fluorescence, primary screen (AID 1119).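 Further: probe is the protein aXip251-270 applied at 1 µg/mL to compound-printed slides; binding of probe to printed compounds measured as 667 nm fluorescence plus signal to noise.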 Particulars: small-molecule microarray, higher = more signal, called active from +8 up or from −8 down.
A short description of assay [13]: probe aNOTCH3 binding on compound microarray – biochemical, small-molecule microarray, 635/667 nm fluorescence, primary screen (AID 1120).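 Further: probe is a biotin-tagged antibody raised against NOTCH3 rather than NOTCH3 protein; score merges spot fluorescence near 667 nm with spot signal to noise.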 As to conditions: higher = more signal.
A short description of assay [14]: probe aNOTCH2 binding on compound microarray – biochemical, small-molecule microarray, 635/667 nm fluorescence, primary screen (AID 1121).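 Further: score merges feature fluorescence read at 667 nm with its signal to noise.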 As to conditions: higher = more signal.
In assay [15] the target is Carbonic anhydrase 2 (Homo sapiens) (UniProt P00918). Briefly: compounds binding carbonic anhydrase 2 – biochemical, small-molecule microarray, Alexa647-labelled CAII, profiling panel (AID 1122). Particulars: CAII-A647 binding fluorescence, higher = more signal.
Assay [16] can be described thus: COS7 lysate on small-molecule microarray, probe aHis, 635 nm (AID 1123).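 Further: z-score combines 667nm fluorescence intensity with signal-to-noise per printed compound spot.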 As to conditions: COS7 cell lysate, fluorescence, higher = more signal.
Assay [17] is described as follows: probe aLAP1 signal on lysate-treated microarray – cell lysate, small-molecule microarray, COS7 lysate, primary screen (AID 1124).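 Further: lysate comes from COS7 cells expressing LAP1 and is applied at 0.3 µg/mL; score merges spot fluorescence near 667 nm with signal-to-noise over triplicate slides.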 Particulars: probe aLAP1, fluorescence, higher = more signal.
For assay [18], the system named is Sam68 (KHDRBS1). The experiment in a line: compounds binding KHDRBS1 protein – biochemical, small-molecule microarray, 635 nm fluorescence, primary screen (AID 1125).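 Further: score merges 667 nm channel intensity with signal to noise over triplicate slides.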 Particulars: higher = more signal.
Assay [19] relates to Chordin-like protein 2 (CHRDL2). Briefly: compounds binding chordin-like 2 – biochemical, small-molecule microarray, 635 nm fluorescence, primary screen (AID 1126).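 Further: printed compound slides probed with Chrdl2 protein at 4 µg/mL for 1 h at 4 C; score merges 667 nm emission intensity with signal to noise over three replicate slides.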 As to conditions: fluorescence 635 nm, higher = more signal.
Assay [20] deals with Concanavalin-A (Canavalia ensiformis) (UniProt P02866). The experiment in a line: compounds binding concanavalin A lectin – biochemical, small-molecule microarray, Alexa647 label, 635 nm, artefact control for SMM control protein annotation, primary screen (AID 1127).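 Further: z combines 667 nm emission intensity with signal-to-noise across three replicate slides.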 Particulars: ConA-A647 binding fluorescence, higher = more signal.

Structures are written as SMILES. The source made the active and inactive calls.

Chain of Torsin-1A-interacting protein 1 (Homo sapiens) (Q5JTV8 whole entry, looked up): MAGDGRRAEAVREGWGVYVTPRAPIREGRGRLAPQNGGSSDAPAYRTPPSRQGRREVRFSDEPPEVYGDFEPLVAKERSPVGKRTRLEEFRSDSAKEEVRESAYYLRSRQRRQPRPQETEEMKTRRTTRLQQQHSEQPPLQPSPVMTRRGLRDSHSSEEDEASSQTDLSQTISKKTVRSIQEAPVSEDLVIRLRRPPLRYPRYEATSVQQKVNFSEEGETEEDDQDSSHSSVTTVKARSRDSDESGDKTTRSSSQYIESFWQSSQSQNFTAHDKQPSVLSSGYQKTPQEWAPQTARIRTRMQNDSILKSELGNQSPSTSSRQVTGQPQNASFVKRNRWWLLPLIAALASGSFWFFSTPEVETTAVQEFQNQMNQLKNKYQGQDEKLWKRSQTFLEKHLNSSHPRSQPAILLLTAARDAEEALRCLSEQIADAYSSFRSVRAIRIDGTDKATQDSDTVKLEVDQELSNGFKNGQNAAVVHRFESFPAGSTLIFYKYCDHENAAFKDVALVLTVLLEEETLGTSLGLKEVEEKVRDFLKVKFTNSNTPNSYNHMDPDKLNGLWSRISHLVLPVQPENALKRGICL
Chain of Albumin (Bos taurus) (P02769 whole entry, looked up): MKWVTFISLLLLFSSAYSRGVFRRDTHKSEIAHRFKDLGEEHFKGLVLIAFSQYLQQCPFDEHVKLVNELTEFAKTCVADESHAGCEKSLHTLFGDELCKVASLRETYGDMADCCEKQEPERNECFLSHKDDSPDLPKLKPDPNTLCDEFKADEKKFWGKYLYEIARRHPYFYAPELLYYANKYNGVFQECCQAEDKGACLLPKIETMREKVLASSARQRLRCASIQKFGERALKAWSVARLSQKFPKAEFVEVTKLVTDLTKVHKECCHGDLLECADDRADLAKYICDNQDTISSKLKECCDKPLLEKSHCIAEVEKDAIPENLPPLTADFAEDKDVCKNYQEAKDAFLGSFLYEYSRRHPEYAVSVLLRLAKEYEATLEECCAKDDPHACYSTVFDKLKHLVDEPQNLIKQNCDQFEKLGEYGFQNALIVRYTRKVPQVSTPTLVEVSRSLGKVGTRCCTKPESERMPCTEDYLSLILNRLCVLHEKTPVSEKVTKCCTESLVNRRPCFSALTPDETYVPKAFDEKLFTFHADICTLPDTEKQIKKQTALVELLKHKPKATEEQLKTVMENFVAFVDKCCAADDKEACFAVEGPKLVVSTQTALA
Chain of Concanavalin-A (Canavalia ensiformis) (P02866 whole entry, looked up): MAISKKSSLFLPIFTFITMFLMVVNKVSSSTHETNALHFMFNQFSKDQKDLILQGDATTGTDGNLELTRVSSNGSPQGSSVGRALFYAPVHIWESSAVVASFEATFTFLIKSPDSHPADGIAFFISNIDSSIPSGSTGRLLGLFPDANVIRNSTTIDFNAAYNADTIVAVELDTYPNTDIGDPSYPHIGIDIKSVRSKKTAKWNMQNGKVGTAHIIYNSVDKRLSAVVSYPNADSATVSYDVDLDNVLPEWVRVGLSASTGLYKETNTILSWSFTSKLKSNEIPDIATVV
Chain of Left-right determination factor 2 (Homo sapiens) (O00292 whole entry, looked up): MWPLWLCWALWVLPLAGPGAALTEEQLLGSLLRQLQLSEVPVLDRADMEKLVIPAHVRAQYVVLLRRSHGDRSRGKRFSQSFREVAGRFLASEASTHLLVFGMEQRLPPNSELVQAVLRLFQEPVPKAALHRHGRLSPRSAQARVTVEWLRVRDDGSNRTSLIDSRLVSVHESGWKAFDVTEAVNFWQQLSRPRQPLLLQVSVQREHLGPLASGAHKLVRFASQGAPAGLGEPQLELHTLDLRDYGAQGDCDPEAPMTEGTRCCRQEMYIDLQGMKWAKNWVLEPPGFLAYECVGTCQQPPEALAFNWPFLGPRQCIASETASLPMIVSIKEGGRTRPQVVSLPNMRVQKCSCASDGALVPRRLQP
Chain of Alpha-bungarotoxin (Bungarus multicinctus) (P60615 whole entry, looked up): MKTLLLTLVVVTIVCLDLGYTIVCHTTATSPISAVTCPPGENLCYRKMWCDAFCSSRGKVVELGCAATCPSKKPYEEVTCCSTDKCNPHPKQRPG

For `C=CCN1C(=O)[C@@]2(O[C@@H](CCO)[C@H]([Si](C)(C)c3ccc(OC)cc3)[C@H]2C)c2cc(N3C(=O)c4ccccc4Oc4ccccc43)ccc21`, the composite z-score in assay [1] is -0.719; in assay [3], 0.163; in assay [4] it was 1.4; in assay [5], 0.927; in assay [6], 0.0181; in assay [7], -0.186. Also, the composite z-score in assay [8] was 0.0061; in assay [9] it was 0.669; in assay [10], 0.328; in assay [11] it was 0.593; in [13], -0.145; in [14], -0.133. Also, the composite z-score in [15] was 0.307; in assay [16] it was 1.15; in assay [17] it was 0.478; in [18], 0.522; in [19] it was -0.0806; in assay [20], 0.854. In addition, in assay [2], the z-score was -5.16. Besides, in assay [12], the composite Z-score is 0.0553 (inactive).
Turning to `CC[C@H]1C2=C3C(CC[C@H]4C(OCc5ccc(F)cc5C(F)(F)F)OC[C@](C)([C@@H]34)N(C(=O)OC(C)(C)C)C2)C2COC(=O)OCC21` (stereo not given in full), the composite z-score in assay [1] was 1.34; in [3], -0.532; in [4], 2.48; in assay [5], 0.911; in assay [6], -0.0297; in assay [7] it was 0.246. For the same compound, the composite z-score in [8] was -0.712; in [9], 0.713; in assay [10], 0.347; in assay [11], 0.911; in [13], 0.367; in assay [14], 0.0755. The composite z-score was 0.578 in assay [15]; 2.62 in assay [16]; 0.494 in assay [17]; 1.32 in assay [18]; -1.64 in assay [19]; 0.994 in assay [20]. In [2], the z-score is -2.1. The composite Z-score in [12] was 0.572 (inactive).
In the case of `CC(C)(C)OC(=O)CC[C@@]1(C(=O)O)N=C(c2ccc(OCCCO)cc2)O[C@@H]1c1ccccc1CN=[N+]=[N-]`, the composite z-score in assay [1] is 1.31; in assay [3] it was -0.677; in assay [4] it was 1.33; in [5], 1.09; in assay [6], 0.145; in [7] it was 0.218. Besides, the composite z-score in assay [8] is -0.1; in assay [9], 1.24; in [10], 2.78; in assay [11], 0.939; in [13] it was 0.1; in assay [14], 0.046. Moreover, the composite z-score in assay [15] was 0.849; in [16] it was 2.23; in [17], 0.312; in assay [18] it was 0.76; in assay [19] it was -0.309; in assay [20], 1.18. Also, the z-score in assay [2] was -2.21. Moreover, the composite Z-score in [12] was 0.242 (inactive).
Take `COC(=O)[C@@]1(Cc2ccccc2)[C@H]2c3cc(C(=O)N4CCCC4)n(Cc4ccsc4Br)c3C[C@H]2CN1C(=O)c1ccccc1`: the composite z-score in assay [1] was 1.45; in [3], -0.505; in assay [4], 1.6; in assay [5], 1.17; in [6] it was 0.332; in assay [7] it was -0.0789. The composite z-score was 1.99 in [8]; 0.545 in [9]; 1.23 in [10]; 0.842 in assay [11]; 0.485 in assay [13]; 0.244 in [14]. The composite z-score in assay [15] is 0.555; in assay [16], 2.45; in assay [17], -0.0293; in assay [18], 1.33; in assay [19], -0.265; in assay [20], 1.01. The same compound came in with a z-score in [2] of -2.73. In [12], the composite Z-score is -0.314 (inactive).
In the case of `CCOC(=O)C1=CC[C@@H](c2ccc([N+](=O)[O-])cc2)N(S(=O)(=O)c2ccc(C)cc2)[C@H]1c1ccccc1`, the composite z-score was 1.4 in assay [1]; 0.995 in assay [3]; 0.455 in [4]; 0.423 in assay [5]; 0.0324 in assay [6]; -0.0769 in assay [7]. For the same compound, the composite z-score was 0.506 in assay [8]; 0.378 in [9]; 0.962 in assay [10]; 0.845 in assay [11]; 0.233 in [13]; -0.0297 in assay [14]. The composite z-score in [15] is 0.373; in [16] it was 2.21; in assay [17], 0.359; in [18], 1.28; in [19], 0.402; in assay [20] it was 0.842. Moreover, in assay [2], the z-score was -1.55. Further, the composite Z-score in assay [12] is 0.312 (inactive).
As to `COC(=O)Cn1c(C(=O)N2CCCC2)cc2c1C[C@H]1CN(C(=O)c3ccccc3)[C@@](Cc3ccc(F)cc3)(C(=O)OC)[C@@H]21`, the composite z-score was -0.137 in assay [1]; -0.0715 in assay [3]; 1.15 in assay [4]; 0.153 in assay [5]; -0.0405 in assay [6]; -0.0738 in assay [7]. Besides, the composite z-score in assay [8] was -0.298; in assay [9], 0.943; in assay [10], -0.155; in assay [11], 0.827; in [13] it was -0.0888; in [14], -0.036. In addition, the composite z-score in assay [15] is 0.885; in [16], 0.965; in assay [17] it was 0.0395; in [18], -1.17; in [19], -0.451; in [20], -0.432. The compound further yielded a z-score in [2] of -1.32. Moreover, in assay [12], the composite Z-score was -0.14 (inactive).

(Values after PubChem BioAssay.)
